Unmarked numbers belong to inactive results. The rule behind the calls is not given here.
Target: Pantothenate synthetase (Mycobacterium tuberculosis (strain ATCC 25618 / H37Rv)) (UniProt P9WIL5)
Assay: Recombinant Mtb pantothenate synthetase (PanC) inhibitors, coupled enzyme, confirmatory (AID 375);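 note: 0% = full reaction with vehicle and 100% = no enzyme background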
Conditions: coupled enzyme assay; at 10 µM, stronger effect = higher value

Chain of Pantothenate synthetase (Mycobacterium tuberculosis (strain ATCC 25618 / H37Rv)) (P9WIL5 whole entry, looked up): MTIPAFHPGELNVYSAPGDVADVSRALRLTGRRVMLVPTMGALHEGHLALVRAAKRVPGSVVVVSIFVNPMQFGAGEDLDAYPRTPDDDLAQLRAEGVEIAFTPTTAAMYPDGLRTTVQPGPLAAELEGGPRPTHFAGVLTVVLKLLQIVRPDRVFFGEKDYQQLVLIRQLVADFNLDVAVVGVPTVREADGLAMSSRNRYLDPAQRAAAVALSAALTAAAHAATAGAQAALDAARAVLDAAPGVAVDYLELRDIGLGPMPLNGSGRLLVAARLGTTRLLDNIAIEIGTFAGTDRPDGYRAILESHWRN

SMILES | inhibition
CCOC(=O)C1CCN(c2c(NC3CCCc4ccccc43)c(=O)c2=O)CC1 (configuration not stated) | 2%
C=CCc1cc(C(=O)N2CCCCC2)ccc1O | 0%
Cc1ccc(S(=O)(=O)Cn2nnnc2CN(Cc2ccco2)CC2CCCO2)cc1 (configuration not stated) | 3%
O=C(Nc1nc(-c2ccc(S(=O)(=O)N3CCCCCC3)cc2)cs1)c1cccs1 | 0%
Cc1cc2cc(CN(CC3CCCO3)C(=O)c3cnccn3)c(=O)[nH]c2cc1C (configuration not stated) | 4%
CCOC(=O)c1cnn(-c2ncnc3c2cnn3Cc2ccccc2)c1N | 5%
CCOc1cc(C2C(C(=O)OC(C)C)=C(C)N=C3SCCC(=O)N32)ccc1OC(C)=O (configuration not stated) | 0%
CCOC(=O)C1CCN(C(=O)COc2ccc(S(=O)(=O)NC(C)C)cc2Cl)CC1 | 0%
CC(C)(C)N=C1NC(=NC(C)(C)C)c2ccccc21 | 0%
O=c1[nH]c(SCc2cc(=O)n3ccccc3n2)nc2c1CCC2 | 4%
COCCn1c(COc2ccc(Cl)cc2)nnc1SCC(N)=O | 0%
CCOC(=O)c1cc2sc(C)cc2n1CC(=O)NCc1ccc(F)cc1 | 2%
COc1ccccc1NC(=O)NC1(C(=O)N2CCC(O)CC2)CCCCC1 | 0%
Cc1cc(C)nc(NC(=O)c2ccc(OC(C)C)cc2)n1 | 0%
CCc1ccccc1NC(=O)CN(c1cccc(OC)c1)S(C)(=O)=O | 7%
COc1cc(-c2nc(-c3ccncc3)no2)cc(OC)c1OC | 2%
COCCCNC(=O)CCn1c(=O)c2ccccc2n(CC(=O)Nc2ccc(C)cc2C)c1=O | 0%

— PubChem BioAssay
